Among the test systems are HCT-15 colon; HT29 colon; SNB-75 CNS; SNB-19 CNS; U251 CNS; PC-3 prostate; SK-MEL-5 melanoma; UACC-62 melanoma; SK-MEL-28 melanoma; SK-MEL-2 melanoma; EKVX NSCLC; SN12C renal; TK-10 renal; CAKI-1 renal; A498 renal; CCRF-CEM leukemia; MOLT-4 leukemia; UO-31 renal; ACHN renal; LOX IMVI melanoma.
Holding throughout (assay): NCI-60 one-dose screen, 48 h (100 = growth as untreated, 0 = no growth, -100 = all killed)
What all share (conditions): 10 µM unless noted

This passage reports growth results from PubChem BioAssay (NCI).

Several values for one entry are separate records, joined by “and”; a condition that tells them apart may be missing. Identical values can stand only once. This is part of a sample that, as a whole, favours compounds with a hit. Of some 83,000 tested, about 20% had one in any assay.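 Growth was measured after 48 h exposure to one concentration of compound in 96-well plates. Values under 10 count as active.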 Values without a mark were called inactive. Activity calls are given as the source filed them.

In the case of `O=C(CN1CCOCC1)N1CCOCC1`, the growth in the assay with HCT-15 colon was 111% and 98%; with HT29 colon it was 91%; with SNB-75 CNS it was 106% and 104%; in the assay with SNB-19 CNS, 103% and 105%; in the assay with U251 CNS it was 107%; in the assay on PC-3 prostate, 90.8%. Also, the growth in the assay on SK-MEL-5 melanoma is 107% and 105%; with UACC-62 melanoma it was 93.9% and 96.6%; in the assay with SK-MEL-28 melanoma, 123% and 107%; with SK-MEL-2 melanoma, 109%; in the assay on EKVX NSCLC, 117% and 84%; with SN12C renal, 95.9% and 97.7%. The growth in the assay with TK-10 renal was 96.8% and 104%; in the assay on CAKI-1 renal it was 105% and 88.3%; in the assay on A498 renal, 108%; in the assay on CCRF-CEM leukemia it was 106%; with MOLT-4 leukemia, 97.9% and 103%.

With `CC(=O)Nc1cc(S(=O)(=O)O)cc2cc(S(=O)(=O)O)c(N=Nc3ccccc3)c(O)c12`, the growth was 116% and 111% in the assay with HCT-15 colon; 118% and 92.2% in the assay with HT29 colon; 92.8% and 98.1% with SNB-75 CNS; 110% and 99.9% with SNB-19 CNS; 110% and 101% in the assay on U251 CNS; 88.3% and 94.9% with PC-3 prostate. Also, the growth is 99.4% in the assay on SK-MEL-5 melanoma; 108% and 92.2% with UACC-62 melanoma; 119% and 116% in the assay with SK-MEL-28 melanoma; 116% and 88.7% in the assay with SK-MEL-2 melanoma; 115% and 113% in the assay with EKVX NSCLC; 106% and 98.4% with SN12C renal. Moreover, the growth with UO-31 renal is 94.2% and 83.2%; with TK-10 renal it was 110% and 98.4%; in the assay on CAKI-1 renal, 99.6%; in the assay on A498 renal, 102% and 92.4%; in the assay with CCRF-CEM leukemia, 97.5% and 90.8%; in the assay with MOLT-4 leukemia, 111% and 94.7%.

`OCCN1CCN(CCO)CC1`: the growth with HCT-15 colon was 102% and 101% and 107%; with HT29 colon, 108% and 101% and 110%; with SNB-75 CNS, 111% and 83.4% and 96.1%; in the assay on SNB-19 CNS, 99.2% and 113%; in the assay with U251 CNS it was 95.7% and 98% and 105%; in the assay on PC-3 prostate it was 91.7% and 99.9% and 96.2%. The growth in the assay with SK-MEL-5 melanoma is 102% and 92% and 115%; with UACC-62 melanoma, 99.5% and 92.6% and 109%; in the assay on SK-MEL-28 melanoma, 33.7% and 104% and 106%; with SK-MEL-2 melanoma it was 104% and 97.3% and 115%; in the assay on EKVX NSCLC it was 107% and 85.1% and 114%; in the assay on SN12C renal it was 98.1% and 89.2% and 112%. The growth in the assay with TK-10 renal was 93.6% and 107% and 108%; in the assay with ACHN renal, 99.1% and 98% and 104%; in the assay on A498 renal, 110% and 95.5% and 101%; in the assay with CCRF-CEM leukemia, 99.5% and 88.4% and 98%; in the assay with MOLT-4 leukemia, 92.9% and 96.2% and 97.8%.

Consider `CN(Cc1ccccc1)Cc1ccccc1`, for which the growth is 103% in the assay on HCT-15 colon; 102% with HT29 colon; 87.4% in the assay with SNB-75 CNS; 106% with SNB-19 CNS; 99% in the assay on U251 CNS; 103% with PC-3 prostate. For the same molecule, the growth with SK-MEL-5 melanoma is 104%; in the assay with UACC-62 melanoma, 101%; in the assay on LOX IMVI melanoma, 95.1%; with SK-MEL-2 melanoma, 104%; in the assay with EKVX NSCLC, 102%; in the assay with SN12C renal, 101%. For the same molecule, the growth was 93% in the assay with UO-31 renal; 88.2% in the assay on TK-10 renal; 108% in the assay on ACHN renal; 93.9% with CAKI-1 renal; 114% in the assay with A498 renal; 115% with CCRF-CEM leukemia. Also, the growth in the assay with MOLT-4 leukemia is 122%.

For the molecule `CCC(=O)C(CC)c1cccc(OC)c1` (configuration not stated), the growth in the assay on HCT-15 colon was 103%; with HT29 colon it was 103%; in the assay with SNB-75 CNS, 76.7%; in the assay on SNB-19 CNS, 111%; in the assay with U251 CNS, 99.4%; with PC-3 prostate, 98.8%. The growth in the assay with SK-MEL-5 melanoma is 101%; in the assay on UACC-62 melanoma, 108%; in the assay on LOX IMVI melanoma, 100%; in the assay on SK-MEL-2 melanoma, 116%; with EKVX NSCLC, 106%; in the assay on SN12C renal, 112%. In addition, the growth is 89.9% in the assay with UO-31 renal; 101% in the assay with TK-10 renal; 106% in the assay on ACHN renal; 87.8% in the assay with A498 renal; 93.8% with CCRF-CEM leukemia; 98.4% in the assay with MOLT-4 leukemia.

`CCOc1ccc2nc3cc(N)ccc3c(N)c2c1`: the growth was 107% and 90% in the assay on HCT-15 colon; 75.7% and 60.7% with HT29 colon; 47.6% in the assay on SNB-75 CNS; 10.5% in the assay on SNB-19 CNS; -12.6% (active) and 5.58% (active) in the assay with U251 CNS; 61.8% and 75.6% in the assay on PC-3 prostate. Besides, the growth in the assay with SK-MEL-5 melanoma is 43.2%; in the assay on UACC-62 melanoma, 73.8%; in the assay on SK-MEL-28 melanoma it was 75.5% and 89.8%; in the assay on SK-MEL-2 melanoma it was 20% and 24.6%; in the assay on EKVX NSCLC it was 57.3% and 80%; in the assay with SN12C renal it was 18.5%. Further, the growth with UO-31 renal is 74.9% and 63%; in the assay with TK-10 renal it was 117% and 122%; with CAKI-1 renal, 100% and 108%; with A498 renal it was 71% and 79.9%; in the assay on CCRF-CEM leukemia, 68.5% and 54.2%; in the assay on MOLT-4 leukemia it was 34.9% and 25.3%.
